Assay results from PubChem BioAssay (NCI).
This is part of a sample that, as a whole, favours compounds with a hit. Of some 83,000 tested, about 20% had one in any assay.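 Plates (96-well) were seeded with cells, treated with compound at one concentration, and incubated for 48 hours before percent growth was determined.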 Active and inactive are the calls of the source.

The compounds below were run on HT29 colon (assay: NCI-60 one-dose screen, 48 h (100 = growth as untreated, 0 = no growth, -100 = all killed)). Settings: 10 µM unless noted.
Experimental: Growth inhibition of the HT29 human tumor cell line is measured as a screen for anti-cancer activity. Cells are grown in 96 well plates and exposed to the test compound for 48 hours. Compounds are tested at a single concentration, which is 10^-5 M for most compounds. The reported endpoint is percent growth (GI% or GIPRCNT), where numbers from 0 - 100% represent growth inhibition, and numbers from -100% - 0 represent cell death. For example, a value of 40 represents 60% growth inhibition. A value of 0 means no net growth occurred over the course of the experiment. A value of -40 indicates 40% of cells at the beginning of the experiment died by the end of the experiment. A value of -100 means all cells are dead at the end of the experiment.
NCI-60 Human Tumor Cell Lines Screen was performed using the standard one-dose NCI protocol, which is described in more detail at https://dtp.cancer.gov/discovery_development/nci-60/default.htm.
Compounds with GIPRCNT values below 10 were considered active. Activity score was based on GIPRCNT using the following formula: […]
Score is 0 for GIPRCNT values of 100 or above, 50 for GIPRCNT values of 0, and 100 for GIPRCNT values of -100.

| Compound | growth |
| --- | --- |
| CC(C)N=C(N/C(N)=N/c1nc2ccccc2s1)NC(C)C | 31.7% (inactive) |
| O=C1/C(=C/c2ccccc2[N+](=O)[O-])Oc2ccc(O)cc21 | -23.7% (active) |
| COc1ccc2c(c1)oc1c3[nH]c4ccccc4c3c3c(c21)C(=O)N(O)C3=O | 38.3% (inactive) |
| NCCN1CCN(c2nc(-c3ccccc3)nc3nc(-c4ccccc4)oc23)CC1 | -52.8% (active) |
| CS(=O)(=O)c1ccc(-c2nn(-c3ccccc3)cc2/C=N/NC(=O)c2ccncc2)cc1 | 101% (inactive) |
| Cc1ccc(NC(=O)c2ccc(CN3CCN(C)CC3)c(C(F)(F)F)c2)cc1Oc1ccc(-c2[nH]nc3ncnc(N)c23)cc1 | -8.89% (active) |
| Cc1cc(NS(=O)(=O)c2ccc(-c3cnc(C4CC4)o3)cc2)ccc1I | 14.2% (inactive) |
| O=C(/C=C1\C=CN(CCCCF)c2ccccc21)n1ccc2ccccc21 | 107% (inactive) |
| COc1ccc(/C=N/Nc2nc(Nc3ccccc3)nc(Nc3ccc(S(N)(=O)=O)cc3)n2)cc1 | 55.3% (inactive) |
| COc1ccc2c(C3=C(c4cn(C)c5ccccc45)C(=O)NC3=O)coc2c1 | 6.25% (active) |
| O=C1c2c(c3c4cc(O)ccc4oc3c3[nH]c4ccccc4c23)C(=O)N1O | -64.6% (active) |
| CCN(CC)CCN1C(=O)c2c(c3c4cccnc4[nH]c3c3ccc4ccccc4c23)C1=O | 66.7% (inactive) |
| O=C(CCCCCCN1CC(=O)N2[C@@H](c3ccccc3)c3[nH]c4ccccc4c3C[C@H]2C1=O)NO | 41.9% (inactive) |
| CC(=O)c1sc(Nc2cccc(Nc3nc(C)c(C)s3)c2)nc1C | 70% (inactive) |
| O=C1Nc2ccc(Cl)cc2/C1=C/c1ccc(OCc2ccc(Br)cc2F)cc1 | 104% (inactive) |
| COc1c([C@@H](CC(C)C)OC(C)=O)ccc2c1C(=O)OCc1cc(C)cc(O)c1O2 | 13.5% (inactive) |
| O=C1Nc2ccc(Br)cc2/C1=N\c1nnc(-c2ccc(Cl)cc2)o1 | 32.5% (inactive) |
| CC(=O)Nc1ccc(NC(=O)Nc2cccc(-c3nc(-c4ccc(NC(=O)c5cccnc5)cc4Cl)no3)c2)cc1C(F)(F)F | -41% (active) |
| COc1ccc(C2CC(c3ccc(Nc4nc(NCCO)nc(Nc5ccc(Cl)cc5)n4)cc3)=Nc3c(N)nc(N)nc3N2)cc1 (stereo not given) | 54.8% (inactive) |
| CN1C(=O)N(C)C2C1NN=c1s/c(=C\c3ccccn3)c(=O)n12 (stereo not given) | 102% (inactive) |

| Compound | growth |
| --- | --- |
| CCc1ccc(NC(=O)N[C@@H](Cc2cccc(C)c2)C(=O)N[C@@H]2C(=O)N3CCC[C@H]3C(=O)N3CCCC[C@H]3C(=O)N[C@@H](CO)C(=O)N3C[C@H](C)C[C@H]3C(=O)O[C@H]2C)c(F)c1 | 33.5% (inactive) |
| Nc1nc(-c2cccc([N+](=O)[O-])c2)c(N=Nc2ccccc2Cl)s1 | 87.1% (inactive) |
| C#CCOc1ccccc1C(Nc1ccccc1)c1nnnn1C1CCCCC1 (stereo not given) | 105% (inactive) |
| C#CCOc1ccc(/C=N/Nc2nc(-c3cc4cc(Br)cc(Br)c4oc3=O)cs2)cc1 | 104% (inactive) |
| C#C[C@]1(O)CC[C@H]2[C@@H]3CC=C4c5sc(-c6ccc(OC)cc6)nc5CC[C@]4(C)[C@H]3CC[C@@]21C | 46.6% (inactive) |
| CC(C)(C)n1nnnc1C(Nc1nccs1)c1cc2cccc3ccc4cccc1c4c32 (stereo not given) | 104% (inactive) |
| CCN(CC)Cc1c(-c2cccc(OC(F)(F)F)c2)[nH]c2ccc(N3CCCC3)cc2c1=O | 104% (inactive) |
| CC1OC(O[C@@H]2[C@H](O)C(CO)OC(O[C@H]3COC(O[C@H]4CC[C@]5(C)[C@H]6CC[C@]78OC[C@@]9(CC[C@](C)(C=O)C[C@H]97)C(=O)C[C@@]8(C)[C@]6(C)CC[C@H]5C4(C)C)[C@@H](O)[C@@H]3O)[C@H]2OC2OC[C@@H](O)[C@@H](O)[C@@H]2O)[C@@H](O)[C@@H](O)[C@H]1O (stereo not given in full) | 97.1% (inactive) |
| COc1ccc2oc3c4[nH]c5ccccc5c4c4c(c3c2c1)C(=O)N(O)C4=O | 104% (inactive) |
| NS(=O)(=O)c1ccc(Nc2nc(N/N=C/c3ccc(C(F)(F)F)cc3)nc(Nc3ccccc3)n2)cc1 | 11.4% (inactive) |
| CCOC(=O)/C(F)=C/C1CC1CCc1cccc(C(F)(F)F)c1 (stereo not given) | 107% (inactive) |
| CCCCCCNC(=O)Oc1ccc(/C(=C(/C)c2ccc(Cl)cc2)c2ccc(OCCN3CCCC3)cc2)cc1 | -17.7% (active) |
| CS(=O)c1nccc(-c2c(-c3ccc(F)c(OCCc4ccccc4)c3)nc3sccn23)n1 (stereo not given) | 59.9% (inactive) |
| Cc1ccc(-c2cc(-c3ccc(N(C)C)cc3)n3c(n2)nc2ccccc23)cc1 | 65.8% (inactive) |
| CN1CCN(c2ccc(C(=O)Nc3cccc(-c4cn(-c5ccc(S(N)(=O)=O)cc5)nn4)c3)cc2C(F)(F)F)CC1 | 16.7% (inactive) |
| C=CCn1c(SCC(=O)Nc2cccc(C(=O)/C=C/c3ccc(Br)cc3)c2)nc2ccccc2c1=O | 83.9% (inactive) |
| CCC(=O)Nc1ccc(-c2nc(-c3cccc(O)c3)c(-c3ccnc(Br)c3)[nH]2)cc1 | 51.7% (inactive) |
| Oc1ccc(CSc2nnc(-c3ccc(Oc4ccccc4)cc3)o2)c2cccnc12 | 94.4% (inactive) |
| c1cncc(-c2cn3nc(-c4c[nH]c5ccccc45)sc3n2)c1 | 21.6% (inactive) |
| N/C(=N\OC(=O)CSc1nc2ccccc2s1)c1ccc2ccccc2c1 | 103% (inactive) |
